According to PubChem BioAssay (NCATS):
Several values for one entry are separate records, joined by “and”; a condition that tells them apart may be missing. Identical values can stand only once. Records with an inconclusive call do not appear. A call without a number means that no potency is given here. Some compounds were tested as several samples or in several runs, with calls that do not always agree. Activity calls are given as the source filed them. Unless noted, calls come from the whole dose curve; as a rule, active = well fitted curve in the direction sought with a large enough effect; inconclusive = small, poorly fitted or top-dose-only effect, or another doubt; inactive = no such curve, though single readings can be large; an effect the other way counts as inactive or inconclusive.

Molecular target: N-terminal Xaa-Pro-Lys N-methyltransferase 1 (Homo sapiens) (UniProt Q9BV86)
Sequence (Q9BV86 whole entry, looked up): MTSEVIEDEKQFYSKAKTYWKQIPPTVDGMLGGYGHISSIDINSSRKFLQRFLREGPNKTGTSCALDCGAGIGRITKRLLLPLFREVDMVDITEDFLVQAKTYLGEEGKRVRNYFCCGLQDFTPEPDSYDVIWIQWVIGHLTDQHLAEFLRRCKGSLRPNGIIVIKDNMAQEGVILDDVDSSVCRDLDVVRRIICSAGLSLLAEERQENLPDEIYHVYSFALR
Assay: Confirmatory qHTS for Inhibitors of N-terminal methyltransferase 1 (NTMT1): MTaseGlo Assay (AID 1645874); note: nearly all actives have a fitted effect of over 65% in size;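 for activity change, negative = inhibition: luminescence from SAH made as NTMT1 methylates SPKRIA peptide using SAM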
Details: NTMT1 enzyme, MTase-Glo SAH luminescence; series mostly up to 100 µM
Method in brief: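 Inhibition was derived from luminescence after SAH-to-ATP conversion, scaled between no-enzyme and DMSO wells, then fitted by 4-parameter Hill. Conditions: 125 nM NTMT1, 100 uM SAM, 1 uM SPKRIA, 30 min RT.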
Potency is the fitted concentration of half-maximal effect.

Row | SMILES | Potency
1 | CC[C@@H](c1ccc(F)c(F)c1)n1c(C(=O)OC)c(-c2ccno2)[nH]c1=S | inactive
2 | COc1c(C)c(C(=O)c2ccc(N)c(C(=O)O)c2)n2ccccc12 | inactive
3 | COc1cc2c(Nc3ccc(Cl)c(Cl)c3F)ncnc2cc1OCC1C[C@@H]2CN(C)C[C@@H]2C1 (some centres undefined) | 15.1 µM (active)

Tested on: not listed separately
Assay: Primary qHTS for inhibitors of nuclear receptor binding SET domain protein 2 (NSD2) in an isogenic RCH-ACV NSD2 p.E1099K mutant (9B) (AID 1645876); note: nearly all actives have a fitted effect of over 70% in size
Details: RCH-ACV NSD2 E1099K (9B) viability, CellTiter-Glo, 72 h; series mostly up to 44.9 µM

Row | SMILES | Potency
4 | COCCN(C)Cc1ccc2nc3sc(C(=O)N(C)C4CCCCC4)cn3c2c1 | inactive
5 | COCCCNCC1COc2ccccc2O1 (centres undefined) | inactive
6 | Cc1cc(N2CCCCC2)nc2ccccc12 | inactive
7 | c1ccc(C(OC2CCN(CCCc3nn[nH]n3)CC2)c2ccccc2)cc1 | inactive
8 | Cc1nn(C)c(COc2ccc(N3CCN(S(=O)(=O)N(C)C)CC3)cc2)c1-c1cccc2c(CCCOc3cccc4ccccc34)c(C(=O)O)n(CCN3CCOCC3)c12 | inactive
9 | COc1ccc2cc(OCC3(C(=O)O)CN(C(=O)c4ccc(F)cc4)C3)ccc2c1 | inactive
10 | CCCCN(CCCC)C(=O)CN1C[C@H](c2ccc3c(c2)OCO3)[C@@H](C(=O)O)[C@@H]1c1ccc(OC)cc1 | inactive
11 | O=C(c1ccc(C#Cc2cccc(F)c2)cn1)N1CC2CC2C1 (centres undefined) | inactive
12 | O=C(O)c1n[nH]c2c1C[C@H]1C[C@@H]21 | inactive
13 | O=S(=O)(NC1CCNCC1)c1cc(S(=O)(=O)c2ccccc2)ccc1C(F)(F)F | inactive
14 | O=C1CC(c2ccc([N+](=O)[O-])cc2)=NN1c1ccccc1 | inactive
15 | O=C(NCC(=O)N1CC[C@H](NC2CCC(O)(c3ccc(-c4ncccn4)cn3)CC2)C1)c1cccc(C(F)(F)F)c1 (some centres undefined) | inactive
16 | COc1c(C)c(C(=O)c2ccc(N)c(C(=O)O)c2)n2ccccc12 | inactive
17 | COc1cc2c(Nc3ccc(Cl)c(Cl)c3F)ncnc2cc1OCC1C[C@@H]2CN(C)C[C@@H]2C1 (some centres undefined) | 2.95 µM (active)
18 | O=C(C1CC1)N1CC[C@@H](Cc2n[nH]c(=O)n2-c2ccc(-c3ccc4occc4c3)cc2)C1 | inactive and 16.6 µM (active)
19 | COC(=O)[C@H](CC1C=NC=N1)NCC12CC3CC(CC(C3)C1)C2 (some centres undefined) | inactive
20 | FC(F)(F)c1cc(C(F)(F)F)c2ccc3nc(-c4nnco4)cn3c2n1 | inactive
21 | N[C@@H](CC(=O)N1CCn2c(nnc2C(F)(F)F)C1)Cc1[nH]nc2c(F)c(F)ccc12 | inactive

Tested on: not listed separately
Assay: Primary qHTS for inhibitors of nuclear receptor binding SET domain protein 2 (NSD2) in an RCH-ACV wild type WT cells (2C) (AID 1645877); note: nearly all actives have a fitted effect of over 70% in size
Details: RCH-ACV (leukaemia line) NSD2 WT (2C) viability, CellTiter-Glo, 72 h; series mostly up to 44.9 µM

Row | SMILES | Potency
22 | COCCN(C)Cc1ccc2nc3sc(C(=O)N(C)C4CCCCC4)cn3c2c1 | inactive
23 | COCCCNCC1COc2ccccc2O1 (centres undefined) | inactive
24 | Cc1cc(N2CCCCC2)nc2ccccc12 | inactive
25 | c1ccc(C(OC2CCN(CCCc3nn[nH]n3)CC2)c2ccccc2)cc1 | inactive
26 | Cc1nn(C)c(COc2ccc(N3CCN(S(=O)(=O)N(C)C)CC3)cc2)c1-c1cccc2c(CCCOc3cccc4ccccc34)c(C(=O)O)n(CCN3CCOCC3)c12 | inactive
27 | COc1ccc2cc(OCC3(C(=O)O)CN(C(=O)c4ccc(F)cc4)C3)ccc2c1 | inactive
28 | CCCCN(CCCC)C(=O)CN1C[C@H](c2ccc3c(c2)OCO3)[C@@H](C(=O)O)[C@@H]1c1ccc(OC)cc1 | inactive
29 | O=C(c1ccc(C#Cc2cccc(F)c2)cn1)N1CC2CC2C1 (centres undefined) | inactive
30 | O=C(O)c1n[nH]c2c1C[C@H]1C[C@@H]21 | inactive
31 | O=S(=O)(NC1CCNCC1)c1cc(S(=O)(=O)c2ccccc2)ccc1C(F)(F)F | inactive
32 | O=C(NCC(=O)N1CC[C@H](NC2CCC(O)(c3ccc(-c4ncccn4)cn3)CC2)C1)c1cccc(C(F)(F)F)c1 (some centres undefined) | inactive
33 | COc1c(C)c(C(=O)c2ccc(N)c(C(=O)O)c2)n2ccccc12 | inactive
34 | COc1cc2c(Nc3ccc(Cl)c(Cl)c3F)ncnc2cc1OCC1C[C@@H]2CN(C)C[C@@H]2C1 (some centres undefined) | 2.63 µM (active) and 1.86 µM (active)
35 | O=C(C1CC1)N1CC[C@@H](Cc2n[nH]c(=O)n2-c2ccc(-c3ccc4occc4c3)cc2)C1 | inactive and 18.6 µM (active)
36 | COC(=O)[C@H](CC1C=NC=N1)NCC12CC3CC(CC(C3)C1)C2 (some centres undefined) | inactive
37 | FC(F)(F)c1cc(C(F)(F)F)c2ccc3nc(-c4nnco4)cn3c2n1 | inactive
38 | N[C@@H](CC(=O)N1CCn2c(nnc2C(F)(F)F)C1)Cc1[nH]nc2c(F)c(F)ccc12 | inactive

Molecular target: Catechol O-methyltransferase (Homo sapiens) (UniProt P21964)
Sequence (P21964 whole entry, looked up): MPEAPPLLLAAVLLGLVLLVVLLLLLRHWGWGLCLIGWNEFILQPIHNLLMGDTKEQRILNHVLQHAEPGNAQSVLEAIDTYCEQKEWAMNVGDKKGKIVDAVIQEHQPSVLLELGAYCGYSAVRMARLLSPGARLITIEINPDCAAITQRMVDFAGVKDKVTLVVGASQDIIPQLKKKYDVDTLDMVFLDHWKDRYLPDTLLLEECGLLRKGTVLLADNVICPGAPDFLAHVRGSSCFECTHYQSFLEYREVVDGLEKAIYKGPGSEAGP
Assay: Confirmatory Screen for Target Class Profiling of Small Molecule Inhibitors of Methyltransferases (AID 1745852; calls by dose curve)
Details: MTase-Glo luminescence, SAH detection, recombinant enzyme; measured here: COMT max response; stronger effect = lower value

Row | SMILES | activity
39 | COCCN(C)Cc1ccc2nc3sc(C(=O)N(C)C4CCCCC4)cn3c2c1 | -4.7%
40 | CNC1CCN(C(Cc2cccc(-c3ccncc3)c2)C(=O)c2sc3c(F)ccc(F)c3c2Cl)CC1 (centres undefined) | -12.3%
41 | COc1cc2c(Nc3ccc(Cl)c(Cl)c3F)ncnc2cc1OCC1C[C@@H]2CN(C)C[C@@H]2C1 (some centres undefined) | -81.3%

Molecular target: Guanidinoacetate N-methyltransferase (Homo sapiens) (UniProt Q14353)
Assay: as above
Details: MTase-Glo luminescence, SAH detection, recombinant enzyme; activity change, negative = inhibition: at 57.3 µM (top of the series) unless noted; series mostly up to 57.3 µM

Row | SMILES | activity change, negative = inhibition | Potency
42 | COCCN(C)Cc1ccc2nc3sc(C(=O)N(C)C4CCCCC4)cn3c2c1 | 0% | 
43 | CNC1CCN(C(Cc2cccc(-c3ccncc3)c2)C(=O)c2sc3c(F)ccc(F)c3c2Cl)CC1 (centres undefined) |  | 48.2 µM (active)
44 | COc1cc2c(Nc3ccc(Cl)c(Cl)c3F)ncnc2cc1OCC1C[C@@H]2CN(C)C[C@@H]2C1 (some centres undefined) |  | 24.1 µM (active)
